Data reported in PubChem BioAssay (EPA / NIEHS).
Calls of active or inactive are those of the source. Rule for the calls: active = hit-call score of the fitted dose curve at least 0.9, where 1 is the maximum; inactive = score below 0.9.

What follows are compounds tested on Pselectin, SELP (gene 6403) (assay: BSK_4H_Pselectin: BioMAP Diversity Plus: 4H Assay for Pselectin Biomarker Activity (AID 2283026)). Settings: primary human endothelial cells (HUVEC); actives raise or lower the signal.
Procedure: BSK_4H is a cell-based, multiplexed-readout assay that uses umbilical vein endothelium, a human vascular primary cell, with measurements taken at 24 hours after chemical dosing in a 96-well plate.BSK_4H_Pselectin is an assay component measured in the BSK_4H assay. It measures P-Selectin antibody related to regulation of gene expression using ELISA technology.Data from the assay component BSK_4H_Pselectin was analyzed into 1 assay endpoint. This assay endpoint, BSK_4H_Pselectin, was analyzed with bidirectional fitting relative to DMSO as the negative control and baseline of activity. Using a type of binding reporter, gain or loss-of-signal activity can be used to understand changes in the signaling as they relate to the gene SELP. Furthermore, this assay endpoint can be referred to as a primary readout, because this assay has produced multiple assay endpoints where this one serves a signaling function. To generalize the intended target to other relatable targets, this assay endpoint is annotated to the cell adhesion molecules intended target family, where the subfamily is selectins.
The levels of cell surface (or secreted, indicated by the prefix "s") biomarker endpoints were measured by ELISA. Overt cytotoxicity to cells in confluent adherent cultures (all systems other than the BT system) was assessed by measuring total protein levels using sulforhodamine B (SRB) staining in parallel cultures at the time of biomarker measurements, indicated as SRB endpoints. For proliferation assays for adherent cell types, individual cell types are cultured at sub-confluence and relative cell numbers quantified by SRB staining at time points optimized for each system (48 h: 3C and CASM3C systems; 72 h: BT and HDF3CGF systems; 96 h: SAg system). SRB was performed by staining cells with 0.1% SRB after fixation with 10% TCA and reading wells at 560 nm.Viability and proliferation of PBMC (T cells) was quantified by Alamar Blue reduction for the SAg and BT systems. For PBMC viability (referred to as PBMC Cytotoxicity within the assay endpoint names), cells were plated (75,000/well in a 96-well plate) and then chemical samples added for 1 h before addition of activators, SEB and TSST-1 (20 ng/mL final concentration each). Cells were incubated for 90 h. Then, Alamar Blue (20 uL/well) (Invitrogen, Cat DAL1100) was added for 6 h, and the plates were read with a fluorescence microplate reader at 546/580 nm (excitation/emission). For PBMC proliferation, cells were plated and activated as above but incubated for only 16 h prior to addition of Alamar Blue. Plates were read after 6 h.

SMILES	outcome	AC50
CC(CO)OC(C)CO (stereo not given) (tested in a mixture with another compound)	inactive	
Cc1ccc(N(C)C)cc1	inactive	
COc1cc(C=O)ccc1O	inactive	
Cc1ccccc1Cl	inactive	
CN[C@H]1CC[C@@H](c2ccc(Cl)c(Cl)c2)c2ccc(S(N)(=O)=O)cc21		9.02 µM (active)
CCNc1cccc(C)c1	inactive	
C=CCc1ccc(O)c(OC)c1	inactive	
COC(=O)c1ccc(O)cc1	inactive	
O=c1c(O)c(-c2ccc(O)c(O)c2)oc2cc(O)cc(O)c12		16.6 µM (active)
CCCCN(CCCC)CCCC	inactive	
CC=Cc1ccc(O)c(OC)c1	inactive	
CC(=O)Oc1ccccc1C(=O)O	inactive	
Cc1ccc2ncccc2c1	inactive	
CC(C)(C)c1cc(O)c(C(C)(C)C)cc1O		5.24 µM (active)
CCOC(=O)C(C)(C)Oc1ccc(Cl)cc1	inactive	
O=c1[nH]cc(F)c(=O)[nH]1	inactive	
Oc1ccc2ccccc2c1N=Nc1ccccc1	inactive	
CCCCCCC(=O)OCC	inactive	
Nc1ccccc1N	inactive	
C[Si]1(C)O[Si](C)(C)O[Si](C)(C)O[Si](C)(C)O1	inactive	

SMILES	outcome	AC50
O=C(N[C@@H](Cc1ccccc1)[C@@H](O)C(=O)N1C[C@@H](O)[C@@H](O)C1)c1cc2cc(Cl)ccc2[nH]1	inactive	
CCc1c(C(=O)NN2CCCCC2)nn(-c2ccc(Cl)cc2Cl)c1-c1ccc(Br)cc1		2.66 µM (active)
CCCCc1ccc2c(n1)[C@@H](c1ccc(OC)cc1C[C@H](C)C(=O)O)[C@H](C(=O)O)[C@H]2c1ccc2c(c1)OCO2	inactive	
NCC1(Cc2noc(=O)[nH]2)CCCCC1	inactive	
CCCCCCCCCCCCCO		35.1 µM (active)
CCCc1cc(=O)[nH]c(=S)[nH]1	inactive	
CCCCCCCCCCCC(=O)OC	inactive	
CCCCCCOCCO	inactive	
Cc1cccc(C)c1O	inactive	
CC(=O)OC/C=C(\C)CCC=C(C)C	inactive	
Nc1nc(N)c2nc(CNc3ccc(C(=O)N[C@@H](CCC(=O)O)C(=O)O)cc3)cnc2n1	inactive	
Nc1ccc(S(=O)(=O)c2ccc(N)cc2)cc1	inactive	
C[C@]12C=CC(=O)C=C1CC[C@@H]1[C@@H]2C(=O)C[C@@]2(C)[C@H]1CC[C@]2(O)C(=O)CO	inactive	
CC1(C)CC(N=C=O)CC(C)(CN=C=O)C1 (stereo not given)	inactive	
CCCCC(CC)COC(=O)CC(C(=O)OCC(CC)CCCC)S(=O)(=O)O (stereo not given)		32.2 µM (active)
COc1cc(-c2nc(NC(=O)c3cc4cc(C)cc(C)c4n3CC(=O)O)sc2CCC2CCCCC2)c(OC)cc1Cl		3.63 µM (active)
CCOc1ccc2c(c1)C(C)=CC(C)(C)N2	inactive	
CC1=C(/C=C/C(C)=C/C=C/C(C)=C/CO)C(C)(C)CCC1	inactive	
CNCc1cc(F)ccc1Oc1ccc(Cl)c(Cl)c1		26 µM (active)
CN1CCN(Cc2cc(-c3ccc4[nH]c(=O)oc4c3)co2)[C@@H](c2ccc(F)cc2)C1		17.6 µM (active)
